Results filed as inconclusive are left out. Active and inactive are the calls of the source. Calls follow the shape of the dose curve; as a rule, active = well fitted inhibition curve with a large enough effect; inconclusive = small, poorly fitted or top-dose-only effect, or effect the other way; inactive = flat fitted curve, though single readings scatter.
The molecules below were run against Ubiquitin carboxyl-terminal hydrolase 2 (Homo sapiens) (UniProt O75604) (assay: Ub-rhodamine 110 based assay for inhibitors Ubiquitin-specific Protease USP2a). Details: USP2a Ub-rhodamine110 cleavage, fluorescence; series mostly up to 38.3 µM; activity change, negative = inhibition: at the top concentration.
Sequence of Ubiquitin carboxyl-terminal hydrolase 2 (Homo sapiens) (O75604 whole entry, looked up): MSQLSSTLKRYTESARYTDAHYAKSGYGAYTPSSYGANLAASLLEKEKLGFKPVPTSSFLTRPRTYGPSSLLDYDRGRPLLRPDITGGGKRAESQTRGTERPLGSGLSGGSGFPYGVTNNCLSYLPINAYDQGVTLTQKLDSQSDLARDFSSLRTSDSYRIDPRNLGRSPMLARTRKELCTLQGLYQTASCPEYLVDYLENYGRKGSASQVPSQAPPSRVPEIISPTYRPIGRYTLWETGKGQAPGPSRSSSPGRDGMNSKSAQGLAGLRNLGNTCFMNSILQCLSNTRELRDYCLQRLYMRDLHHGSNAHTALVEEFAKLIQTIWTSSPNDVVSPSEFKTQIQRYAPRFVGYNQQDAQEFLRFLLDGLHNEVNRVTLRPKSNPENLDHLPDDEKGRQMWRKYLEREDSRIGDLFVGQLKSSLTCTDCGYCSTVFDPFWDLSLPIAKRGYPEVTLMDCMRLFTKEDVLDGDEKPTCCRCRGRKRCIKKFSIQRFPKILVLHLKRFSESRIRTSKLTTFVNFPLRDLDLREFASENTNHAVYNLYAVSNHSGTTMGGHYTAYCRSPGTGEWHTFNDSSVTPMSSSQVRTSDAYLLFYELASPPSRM
Method in brief: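 Kinetic fluorescence (485/531 nm) read each minute over 7 min after adding Ub-Rhod110 (150 nM final) to USP2a (5 nM final). The enzyme had 30 min RT exposure to compounds beforehand in Tris pH 8.0 buffer with CaCl2, CHAPS and beta-ME.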
% is scaled to controls: 0 for no effect and ±100 for the full control effect; potency is read from the fitted curve at half-maximal effect.
Also: nearly all actives have a fitted effect of over 50% in size.

Activity change, negative = inhibition, inactive:
CCOC(=O)N1CCN(C(=O)CN(c2cccc(C)c2)S(=O)(=O)c2ccccc2)CC1 2.09%
CC(C)(C)NC(=O)C(c1ccco1)N(C(=O)c1ccc(CN2CCOCC2)o1)c1ccccc1 (centres undefined) -10.5%
CC(=O)O[C@H]1[C@H](O)[C@H](Oc2c(O)c(C)c3c4c2[C@@H](C)CC[C@@H]4[C@@H](C)C[C@H]3C=C(C)C)O[C@@H](C)[C@H]1O -1.57%
Cc1c(C(=O)Nc2ccc3c4c(cccc24)CC3)cccc1[N+](=O)[O-] -18%
Cc1cccc(NC(=S)NCc2ccc3c(c2)cc(C)n3C)c1C -9.94%
Cc1noc(NS(=O)(=O)c2ccc(N3CC(O)=C(c4ccccc4)C3=N)cc2)c1C -8.71%
O=c1oc2c(CN3CCCCC3)c(O)ccc2c2c1CCCCC2 3.64%
c1coc(CNC2CCCCCCC2)c1 -3.41%
CCn1nnnc1SCC(=O)Nc1cccc(C)n1 6.59%
NS(=O)(=O)c1ccc(NC(=O)CN2CCCCC2)cc1 0.599%
C#CCOCCOCCOCCNc1nc(N2CCN(C(=O)CCCCCCCCCCNC(=O)[C@H](CCCCN)n3cc(CCO)nn3)CC2)nc(N2CCN(C(=O)CCCCCCCCCCNC(=O)[C@H](CCCCN)n3cc(C[C@@H](C)CC)nn3)CC2)n1 -28.8%
COc1cc(C(=O)OCC(=O)Nc2c(F)c(F)c(F)c(F)c2F)cc(OC)c1OC 0.379%
Cc1ccc2oc(=O)c3cnn(CC(=O)NCCCOC(C)C)c3c2c1 -7.98%
O=C(Nc1cccc(S(=O)(=O)N2CCCC2)c1)c1cncc(Br)c1 5.44%
COc1ccc(NC(=S)NC(=O)/C=C/c2ccco2)cc1 -1.65%
NC(=O)c1ncc(C(F)(F)F)cc1Oc1cccc(F)c1 -2.31%
CCCCNc1nc2ccccc2nc1NS(=O)(=O)c1cccs1 -9%
C=CC[C@H](CC(=O)N[C@H](CO)Cc1ccccc1)C(=O)N[C@@H](COC(=O)[C@@H](CC=C)CC(=O)OC(C)(C)C)Cc1c[nH]c2ccccc12 -19.9%
Cc1cnc(N)c2c(=O)oc3ccccc3c12 -3.73%
COc1ccccc1-n1c(SCC(=O)Nc2ccc(C)cc2)nc(O)cc1=O 1.74%
CC[C@]12c3[nH]c4cc(-c5ccco5)ccc4c3CCN1C(=O)[C@@H](CC(=O)NC/C=C(\C)CCC=C(C)C)C[C@@H]2C(=O)N1CCN(C(=O)C2CC2)CC1 -21%
CC1CCCCC1NC(=O)CSCC(=O)O (centres undefined) 0.809%
Cc1cccc(NCc2nc(-c3ccccc3)no2)c1 0.203%
O=C(C[n+]1cccc(C(=O)N/N=C/c2ccc(Br)cc2)c1)c1ccccc1 -2.35%
Cc1ccc(-c2ccc(CCC(=O)O)n2NC(=O)c2cccs2)cc1 -26.2%
CCCCC1NC(C(=O)O)CS1 (centres undefined) -4.19%
COc1ccccc1C(=O)N1CCN=C1SC 4.99%
CC(C)(C)NC(=O)CSc1nc(O)cc(=O)n1-c1ccccc1F -5.04%

Potency, active:
Cc1ccc(S(=O)(=O)N2[C@@H](c3ccc(C(C)(C)C)cc3)C(C(=O)O)=CC[C@H]2c2cccc(Cl)c2)cc1 5.62 µM
COc1ccc(/C=C2\SC(=S)N(NS(=O)(=O)c3ccc(C)cc3)C2=O)c(OC)c1 10 µM
Cc1ccc(C(=O)Nc2nnc(CC(=O)N/N=C/c3ccc(O)c(O)c3)s2)cc1 4.47 µM
O=C(Nc1ccc(N2CCCC2)cc1)c1ccc(Br)cc1 8.91 µM
CN=c1scc(-c2ccccc2F)n1/N=C/c1ccc(O)c(O)c1O 7.08 µM
O=C(O)c1cc(N2N=C(C(F)(F)F)/C(=C/C=C/c3ccco3)C2=O)ccc1Cl 7.08 µM
O=C(Nc1nc(-c2ccco2)c(-c2ccco2)s1)c1ccc(F)cc1F 10 µM
COc1ccc(/C=C2\SC(=O)N(CC(=O)Nc3cccc(C)c3)C2=O)cc1O 8.91 µM
NS(=O)(=O)c1ccc(N=Nc2c(O)c(C(=O)O)cc3ccccc23)cc1 5.62 µM
C=C1c2cccc(O)c2C(=O)C2C(=O)[C@]3(O)C(=O)C(C(N)=O)C(=O)[C@@H](N(C)C)[C@@H]3[C@@H](O)[C@H]12 (some centres undefined) 8.91 µM
C#CCOCCOCCOCCNc1nc(N2CCN(C(=O)CCCCCCCCCCNC(=O)[C@H]([C@@H](C)CC)n3cc(CCCCCN)nn3)CC2)nc(N2CCN(C(=O)CCCCCCCCCCNC(=O)[C@H]([C@@H](C)CC)n3cc(CCCCN=C(N)N)nn3)CC2)n1 12.6 µM

From PubChem BioAssay AID493170 (National Center for Advancing Translational Sciences (NCATS), 2011)
